SMN2 splice enh: qHTS Assay for Enhancers of SMN2 Splice Variant Expression. 210,000 compounds, 2.8% hits. HEK293 SMN2-luciferase splicing reporter, luminescence, 30-36 h. Potency, µM (doses to about 46.1 µM), for the others: top-dose activity change, positive = activation, most hits filed as activators. AID 1458, 2008; further: % of control where 0% means no effect; nearly all actives have a fitted effect of over 55% in size
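HEK293 cells carry an SMN2 […]–luciferase reporter in which exon 7 inclusion puts luciferase in frame. Cells were plated 10-12 h before compound addition, then incubated 30-36 h at 37C. ONE-Glo luminescence was read; sodium butyrate at 4.5 mM final served as control.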
NPC1 prom act: qHTS Assay for NPC1 Promoter Activators; Huh7 NPC1 promoter luciferase reporter, 24 h; Potency, µM (top dose mostly 9.22 µM), for the others: top-dose activation, most hits filed as activators; AID 485313, 2010; 320,000 compounds, 2.4% hits; further: % of control where 0% means no effect; nearly all actives have a fitted effect of over 60% in size
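Huh7 cells stably carrying NPC1 promoter–luciferase, plated in Opti-MEM with 10% FBS for 2 h, were exposed to compound in DMSO for 24 h at 37 °C; luciferase reagent was added for 10 min and luminescence read.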
Rab9 prom act: qHTS Assay for Rab9 Promoter Activators | Potency, µM (series often up to 9.22 µM), without a hit: at the highest dose activation, negative = inhibition, hits mostly activators | 320,000 compounds, 2.8% hits | Huh7 Rab9 promoter-luciferase reporter, luminescence, 24 h; further: % of control where 0% means no effect; nearly all actives have a fitted effect of over 60% in size
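Rab9 promoter-driven luciferase in stably transfected Huh7 cells; 1500 cells/well rested 2 h, exposed to compound in DMSO for 24 h at 37 °C, 5% CO2. Luminescence read 10 min after adding luciferase reagent at ambient temperature.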
FLuc modulator: qHTS profiling assay for firefly luciferase inhibitor/activator using purifed enzyme and Km concentrations of substrates (counterscreen for miR-21 project); AID 588342, 2011; Luciferin 4-monooxygenase (Photinus pyralis), P08659; 360,000 compounds, 6.9% hits; purified FLuc, Km substrates, luminescence inhibition; Potency, µM (series often up to 57.5 µM), without a hit: top-dose activity change, negative = inhibition, usual class: inhibitors;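 further: plate controls were vehicle for no effect and reference inhibitor for full effect; nearly all actives have a fitted effect of over 55% in size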
Target sequence (P08659 whole entry, looked up): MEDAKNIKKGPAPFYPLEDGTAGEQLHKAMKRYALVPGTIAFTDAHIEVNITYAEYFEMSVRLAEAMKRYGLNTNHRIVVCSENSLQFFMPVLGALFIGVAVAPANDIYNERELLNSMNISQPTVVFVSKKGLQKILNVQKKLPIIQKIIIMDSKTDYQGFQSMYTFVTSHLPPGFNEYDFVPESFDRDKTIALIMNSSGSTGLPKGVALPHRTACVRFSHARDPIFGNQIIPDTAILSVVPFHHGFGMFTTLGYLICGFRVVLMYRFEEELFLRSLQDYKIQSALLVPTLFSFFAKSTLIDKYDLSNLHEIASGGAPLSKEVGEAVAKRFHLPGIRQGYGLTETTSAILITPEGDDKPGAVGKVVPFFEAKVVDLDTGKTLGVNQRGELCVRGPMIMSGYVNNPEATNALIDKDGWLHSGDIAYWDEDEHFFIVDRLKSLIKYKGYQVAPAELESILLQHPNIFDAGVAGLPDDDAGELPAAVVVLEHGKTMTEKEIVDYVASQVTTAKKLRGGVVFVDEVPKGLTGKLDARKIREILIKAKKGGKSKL
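Purified P. pyralis luciferase (10nM final) with 10uM D-luciferin and 10uM ATP (Km levels) in 50mM Tris acetate pH 7.5, 10mM Mg acetate, 0.01% Tween-20, 0.05% BSA; qHTS 6-point titration, ~60 µM downward; luminescence read.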
ELG1 genotoxic: qHTS screen for small molecules that induce genotoxicity in human embryonic kidney (HEK293T) cells expressing luciferase-tagged ELG1 | HEK293T ELG1-luciferase reporter, luminescence, 16 h | Potency, µM (top dose mostly 46 µM), for inactives: at the highest dose activity change, positive = activation, actives largely listed as activators | 330,000 compounds, 1.3% hits; further: % of control where 0% means no effect; nearly all actives have a fitted effect of over 60% in size
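HEK293T cells expressing luciferase-tagged ELG1 were exposed to compound or DMSO vehicle for 16 hr at 37 °C and 5% CO2. Luciferase activity was then measured with ONE-Glo after 30 min at room temperature.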
* = called active by the depositor; ? = inconclusive; / = no result shown; [ ] = remark or other dose. A selection: hits, their analogues and other compounds. The true share with any hit is near 7.4%. The call rests on the fitted dose curve; in most records, active means well fitted curve in the direction sought with a large enough effect; inconclusive means small, poorly fitted or top-dose-only effect, or another doubt; inactive means no such curve, though single readings can be large; an effect the other way counts as inactive or inconclusive. Potency means the concentration at half of the fitted maximal effect.

SMILES	SMN2 splice enh	NPC1 prom act	Rab9 prom act	FLuc modulator	ELG1 genotoxic
Clc1ccc(-n2nnc(-c3cccnc3)n2)cc1Cl	/	3.98µM*	3.16µM*	?	?
Cc1ccc(OCCNC(=O)c2ccccc2OCc2c(C)noc2C)cc1	/	0.3%[1.84 µM]	1.3%	1.1%	-4.2%
Cc1ccc(NC(=O)C(=O)NCc2ccco2)cc1	17.8µM*	/	/	-17.2%	/
CCOc1ccccc1N1C(=O)CN(Cc2ccc(OC)c(OC)c2)C1=S	/	-3.4%	-4.5%	-8.4%	0.1%
COCCNC(=O)COCc1cc(-c2ccc3c(c2)OCO3)on1	/	-3.8%	-0.6%	?	4.6%
COc1ccc(C2C(C#N)=C(N)N(N(C)C)C3=C2C(=O)CC(C)(C)C3)cc1 (configuration not stated)	/	0.2%	0.6%	1.6%	5.9%
c1ccc2[nH]c(SCc3ccc(-c4nnco4)cc3)nc2c1	25.5%	?	3.55µM*	10.7µM*	?
CC(C)CCN(C(=O)c1csnn1)C(C(=O)NC1CCCC1)c1ccc(F)cc1 (configuration not stated)	/	6.9%	-2.6%	19µM*	0.6%
Cc1n[nH]c(=S)n1/N=C/c1c(O)ccc2ccccc12	/	-9.0%	3.0%	-13.6%	-0.6%
COCC(=O)Nc1c(C(=O)Nc2ccc3c(c2)OCCO3)oc2ccccc12	7.94µM*	1.41µM*	1.12µM*	/	3.0%
O=C(Nc1ncc([N+](=O)[O-])s1)c1cccc([N+](=O)[O-])c1	/	0.0891µM*	0.1µM*	0.675µM*	?
CCC1CCCCN1C(=O)c1cc(S(=O)(=O)N2CCOCC2)ccc1C (configuration not stated)	/	/	/	/	1.5%
NC(=O)c1c(NC(=O)c2ccccc2F)sc2c1CCCC2	/	1.58µM*	0.891µM*	1.9µM*	?
O=C(CC1S/C(=N/N=C/c2ccco2)NC1=O)Nc1ccccc1 (configuration not stated)	8.5%	-2.3%	-9.2%	-2.3%	-8.3%
CC(=O)N1N=C(c2ccccc2)CC1c1cn(C)c2ccccc12 (configuration not stated)	14.3%	-1.2%	-5.4%	19µM*	?
O=C1/C(=C/c2ccc([N+](=O)[O-])cc2)Oc2cc(O)ccc21	/	23.1%	-4.0%	4.78µM*	0.2%
O=C(NCC(=O)N1CCN(c2ccccc2)CC1)c1cccs1	/	19.4%	20.3%	-6.1%	10.9%
Nc1ccccc1SCc1csc(-c2ccc(Cl)cc2)n1	-1.5%[9.22 µM]	?	?	13.5µM*	9.5%
CN1c2ccccc2C(=O)/C(=C\Nc2ccc(F)cc2F)S1(=O)=O	/	2.1%	-1.1%	2.39µM*	0.2%
Nc1ncnc2nc(SCc3ccc(Cl)cc3Cl)[nH]c12	-31.2%	-1.2%	0.7%	21.3µM*	3.2%
CCOC(=O)c1ccc(NC(=O)c2ccccc2C)cc1	?	?	?	?	14.7%
O=C(O)CN1C(=O)/C(=C\C(Br)=C\c2ccccc2)SC1=S	/	7.7%	13.7%	9.53µM*	?
COC(=O)c1ccc(-n2c(C)cc(C(=O)CSc3ccc(NC(C)=O)cc3)c2C)cc1	-12.2%	-0.4%	-1.9%	-12.3%	-8.4%
CCc1ccccc1NC(=O)CSc1nnc(CC)c(CC)n1	/	/	/	5.1%	/
Cc1ccsc1/C=N/n1cnnc1	/	0.0%	-1.0%	-2.7%	0.2%
CC(=NC1CCCCC1)C1=C(O)c2ccccc2C1=O	15.8µM*	2.82µM*	2.82µM*	3.38µM*	?
CCCC1=NN(c2ccc([N+](=O)[O-])cc2)C(=O)/C1=C/N(C)C	28.5%	18.3%	1.1%	10.7µM*	12.7%
O=C(NCC1CCCO1)c1ccccc1-c1nc(-c2ccc(Cl)cc2)no1 (configuration not stated)	-4.3%	3.2%	-5.7%	15.1µM*	-7.0%
Cc1cc(Cl)ccc1NC(=O)C1COc2ccccc2O1 (configuration not stated)	/	?	4.5%	?	?
O=C(Nc1nnc(CC2=CCCCC2)s1)c1cccs1	14.1µM*	?	?	?	14.6µM*

Assay outcomes as filed in PubChem BioAssay.
